Sampled rows, rich in hits. Any-hit rate of the full collection: about 2.3%.
CF NFkB inh: blocks PAF-induced NF-kB reporter in cystic fibrosis cells. KKLEB NF-kB-GFP reporter, GFP fluorescence overnight. hit rate 0.86% among 360,000. AID 588850. inhibition, % at 5 µM;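 active = at least 50% inhibition at 5 µM, scaled per plate between neutral and stimulator controls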;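 also: PAF is a Pseudomonas aeruginosa culture filtrate used as stimulus; plate controls were PAF-stimulated DMSO wells for no effect and unstimulated DMSO wells for full effect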
LGR2 antag: inhibitors of bursicon-induced Drosophila LGR2 receptor cAMP signaling; HEK293 LGR2, CRE-luciferase, bursicon-stimulated, 4 h; inhibition, % at 9.99 µM; hit rate 0.35% among 380,000; AID 720647;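 active = drop in luminescence signal, shown as inhibition above about 50% in the replicate tests, limit read from the data, passing the limit was not always enough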;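 also: agonist challenge used bursicon conditioned medium at about half maximal strength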
HIF-2a block: inhibitors of HIF-2a; AID 624352; 786-0 RCC cells HIF-2a reporter, luciferase luminescence, overnight; inhibition, % at 18.8 µM; hit rate 0.72% among 360,000;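 active = inhibition of the luminescence signal of 40% or more relative to plate controls, in a single-dose primary screen at 18.75 µM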
TWEAK-Fn14 inh: blocks TWEAK-Fn14 interaction in a reporter cell assay | inhibition, % at 10 µM | hit rate 2% among 360,000 | AID 1159606 | TWEAK-stimulated Fn14 reporter cells, luciferase luminescence, 8 h; in the data active = inhibition above about 50%
KKLEB cytotox: counter-screen for CF NF-kB inhibitors: cytotoxicity; AID 602141; hit rate 0.36% among 360,000; activity change (cytotoxicity), % at 5 µM; KKLEB CF airway cells viability, ATPlite luminescence, overnight; active compounds read low; cells stimulated with P. aeruginosa culture filtrate;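 active = corrected activity change at or below -50% at 5 µM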
iPSC survival up: increases survival of single human iPS cells; hiPSC single-cell survival, ATPlite luminescence; 100% = ROCK inhibitor wells, 0% = DMSO; survival enhancement, % at 20 µM; hit rate 0.044% among 360,000; AID 602274; in the data active = survival enhancement above about 18%;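 also: cells exposed to compounds for 16 hours before the ATP read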
* hit, by the source's call; x = not tested or not shown.

SMILES | CF NFkB inh | LGR2 antag | HIF-2a block | TWEAK-Fn14 inh | KKLEB cytotox | iPSC survival up
O=C(C1CCCC1)N1CC(=O)N2[C@H](CO)[C@@H](c3ccc(C#Cc4cccc(F)c4)cc3)[C@H]2C1 | x | 3.3 | x | x | x | x
C1CCN(c2nc3nonc3nc2N2CCCC2)C1 | -5.9 | x | 17.7 | -17.4 | 7.2 | 22.3*
FC(F)(F)c1nnc2c(Sc3ccccn3)nc3ccccc3n12 | 47.1 | x | -45.2 | 20.5 | -9.8 | -1.1
Cc1sc(NC(=O)c2ccco2)c(C(c2ccncc2)N2CCOCC2)c1C (configuration not stated) | 1.7 | x | 14.8 | -21.8 | -5.3 | -2.5
O=S(=O)(N[C@H]1CC[C@@H](CCn2cc(-c3ccccc3F)nn2)O[C@H]1CO)c1ccc(F)cc1 | x | 6.4 | x | x | x | x
COc1ccc(-c2cc3nc4n(c(=O)c3s2)CCC4)cc1 | -32.8 | 87.0* | 14.5 | 95.0* | 0.4 | -2.1
Oc1ccc(Cl)cc1Nc1nc(NCC2CCCO2)c2ccccc2n1 (configuration not stated) | -40.0 | -2.4 | -24.6 | 71.8* | -14.1 | 0.9
COC(=O)C[C@@H]1CC[C@@H]2[C@@H](COc3ccc(NC(=O)c4ccccc4)cc3C(=O)N2C)O1 | x | 10.7 | x | x | x | x
COc1cccc(-c2ccc3n(c2=O)C[C@@H]2[C@@H](CO)[C@H](C(=O)N4CCOCC4)N[C@H]32)c1 | x | -4.9 | x | x | x | x
Cn1c(=O)c(=O)n(C)c2cc([N+](=O)[O-])c([N+](=O)[O-])cc21 | -1.2 | -12.3 | 15.7 | -0.4 | -11.0 | 2.9
COc1cccc(C(=O)COc2cccc(NC(=O)c3cccc([N+](=O)[O-])c3)c2)c1 | 5.7 | x | -7.1 | 63.9* | -0.6 | -0.4
Cc1cccc(Oc2sc(C(=O)c3ccccc3)c(N)c2C#N)c1C | -15.6 | x | 26.1 | 28.9 | -0.5 | -0.9
COCCCn1c(SCC(=O)Nc2ccc(C)cc2)nc2ccccc2c1=O | -10.6 | -11.3 | 5.5 | -3.2 | 5.6 | 2.8
COC(=O)c1cc(S(=O)(=O)NCCc2ccc(Cl)cc2)c[nH]1 | 50.7* | 7.9 | 17.9 | 40.9 | -8.5 | 0.9
CCN1CCN(c2ncnc3scc(-c4ccc(OC)cc4)c23)CC1 | 4.9 | -10.9 | 16.5 | 90.8* | -0.2 | 1.2
S=C(NCc1ccccc1)Nc1cccc2cnccc12 | 11.2 | 12.4 | 12.5 | 76.8* | 0.6 | 0.4
CN(C)c1ccc(N/C=C/C(=O)c2ccccc2)cc1 | -7.0 | x | -39.9 | 95.3* | -34.7 | -6.3
O=C(C[C@H]1CC[C@@H](NC(=O)c2ccncc2)[C@@H](CO)O1)Nc1ccc(-c2ccccc2)cc1 | x | 2.2 | x | x | x | x
Cc1ccc(C(=O)NCCn2cc(SCC(=O)Nc3cc(C)on3)c3ccccc32)cc1 | 18.4 | 2.5 | -12.0 | 83.8* | 7.9 | 1.3
C[C@H](CO)N1C[C@H](C)[C@H](CN(C)C(=O)Nc2cccc3ccccc23)OCCCC[C@H](C)Oc2ccc(NC(=O)NC3CCCCC3)cc2C1=O | x | 60.0* | x | x | x | x
C=C1C(=O)O[C@H]2[C@H]1[C@H](OC(=O)/C(C)=C\C)C[C@]1(CO1)[C@@H]1[C@H](OC(C)=O)C=C(C)[C@]21O | -2.2 | 5.8 | 4.5 | 15.9 | 14.8 | -2.0
COc1ccc(-c2coc3c(C(=O)Nc4cccnc4)cccc23)c(C)c1 | 18.6 | 18.4 | -67.4 | 66.0* | -15.6 | -1.9
O=C(Nc1ccncc1)Nc1ccncc1 | 0.8 | 4.7 | 16.0 | 10.8 | -3.4 | -0.6
COc1ccc(-c2nn(C)c3sc(C(=O)NCc4ccco4)cc23)cc1OC | -16.1 | x | 0.6 | -10.1 | 1.0 | -1.0
COc1ccc(OCC(=O)NC(=S)NNC(=O)COc2ccc(Br)cc2Cl)cc1 | -24.2 | -8.7 | -41.1 | -0.8 | 10.3 | 0.5
Cc1cc(Sc2nc(N)ncc2[N+](=O)[O-])ncn1 | 37.6 | -3.3 | 3.3 | 32.2 | -2.2 | -1.8
COc1ccc(-c2nnc(SCC(=O)NCCc3ccccc3)o2)cc1 | -2.3 | x | -18.9 | 87.3* | -3.1 | 0.7
O=S(=O)(c1ccccc1)c1nc(NCc2ccccc2)sc1Cl | 11.2 | 5.9 | 10.8 | 16.2 | -5.0 | 1.8
COc1cccc(NC(=O)C2CCN(c3cnccn3)CC2)c1 | 3.9 | 2.9 | 4.8 | 98.2* | 0.6 | -0.6

Screening results: PubChem, several laboratories
